Bioassay records deposited in PubChem BioAssay by National Center for Advancing Translational Sciences (NCATS).
An excerpt weighted towards active compounds, which were near 17% of everything screened.
TGFb SMAD3 inh = inhibitors of TGF-b signaling | 410,000 compounds, 1.2% hits | AID 588855 | Potency, µM (highest dose often 46.1 µM), for the others: at the highest dose activity, negative = inhibition, most hits filed as inhibitors | HepG2 CAGA-GFP TGF-b/SMAD3 reporter, GFP fluorescence, 18 h; TGF-beta stimulated, 500 pg/mL final; note: % is set by controls: 0 for no effect and ±100 for the full control effect; nearly all actives have a fitted effect of over 65% in size
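Read-out: total well GFP (ex488/em500-530) summed from mean per-cell fluorescence. Cells: HEPG2 CAGA-GFP, 1% FBS DMEM, 18 h at 37 degrees C with 500 pg/mL final TGF-beta. Unstimulated wells served as the full-inhibition control; stimulated DMSO wells = 0%.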
DT40 TDP1 no CPT = qHTS for Inhibitors of human tyrosyl-DNA phosphodiesterase 1 (TDP1): qHTS in cells in absence of CPT. AID 686978, 2013. 420,000 compounds, 15% hits. DT40 Tdp1-/- hTDP1 cells, no CPT, ATP luminescence, 48 h. Potency, µM (top dose mostly 46.2 µM), for the others: top-dose activity change, negative = growth inhibition, usual class: inhibitors; note: % is set by controls: 0 for no effect and ±100 for the full control effect; nearly all actives have a fitted effect of over 55% in size
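Compound effects on proliferation are scored in DT40 Tdp1-/-;hTDP1 cells in the absence of CPT. ATP levels (CellTiter-Glo luminescence) are recorded after a ≥48 hr, 37 °C incubation.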
TDP1 cell CPT = DT40-hTDP1 cell growth loss with CPT; chicken DT40 Tdp1-/-;hTDP1 cells + 20 nM CPT, ATP luminescence, 48 h; Potency, µM (series often up to 46.2 µM), for the others: top-dose activity change, negative = growth inhibition, actives largely listed as inhibitors; 420,000 compounds, 12% hits; AID 686979; note: % is set by controls: 0 for no effect and ±100 for the full control effect; nearly all actives have a fitted effect of over 55% in size
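Cell growth measured by CellTiter-Glo luminescence after a minimum 48 h, 37 C compound exposure with 20 nM CPT in Tdp1-knockout DT40 cells stably expressing hTDP1, seeded 400/well; qHTS titration format.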
ATXN2 expr inh = ATXN2 expression inhibition; HEK-293 ATXN2-luciferase reporter, luminescence, 24 h; 360,000 compounds, 0.72% hits; AID 1745845; Potency, µM (series often up to 57 µM), for the others: at the highest dose activity change, negative = inhibition, usual class: inhibitors; note: % is set by controls: 0 for no effect and ±100 for the full control effect; nearly all actives have a fitted effect of over 55% in size
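ATXN2-luciferase reporter cells (luciferase flanked by upstream and downstream ATXN2 gene portions) were treated 24 h at 37 °C with compounds at up to 57 uM. SteadyGlo luminescence gave expression; GF-AFC fluorescence gave viability.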
HepG2 viability = HepG2 cytotoxicity, counter-screen for TGF-b inhibitors; HepG2 CAGA-GFP viability, ATP luminescence, 18 h; Potency, µM (titrated, usually from 46.1 µM), for inactives: top-dose activity change, negative = cytotoxicity, usual class: cytotoxic; 410,000 compounds, 0.76% hits
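HepG2 CAGA-GFP cells (1000/well, DMEM with 1% FBS) received compound, then TGF-beta at 500 pg/mL final, and were incubated 18 hours at 37 degrees C. Viability was read by CellTiter-Glo luminescence. Media-only wells were set as complete cell-killing and DMSO as no toxicity.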
S2 tox = cell viability loss in ATXN counter-screen. S2 cells (HEK-293 line with an ATXN2-luciferase reporter) viability, CellTiter-Fluor protease fluorescence, 24 h. Potency, µM (titrated, usually from 56.7 µM), most hits filed as cytotoxic. 400,000 compounds, 0.49% hits; note: nearly all actives have a fitted effect of over 40% in size
Starred values were filed as active, the others as inactive; i = inactive; ? = inconclusive; · = not tested or not shown; ! = not active in a repeat; [ ] = dose if it differs, or a comment. Calls come from the whole dose curve; as a rule, active = well fitted curve in the direction sought with a large enough effect; inconclusive = small, poorly fitted or top-dose-only effect, or another doubt; inactive = no such curve, though single readings can be large; an effect the other way counts as inactive or inconclusive. Potency is the fitted concentration of half-maximal effect.

SMILES | TGFb SMAD3 inh | DT40 TDP1 no CPT | TDP1 cell CPT | ATXN2 expr inh | HepG2 viability | S2 tox
Cc1ccc(NCc2cccn2-c2nnc(N3CCC(C(=O)NCCc4ccc(Cl)cc4)CC3)s2)cc1 | · | 13µM* | ? | · | -25% | ·
CCC(C)Cn1cnc2c(SCc3ccccc3F)nc(N)nc21 (stereo not drawn) | -2% | 21µM* | ? | -17% | -2% | i
COc1ccc2cc3cc(C(=O)NCCN4CCN(Cc5ccccc5)CC4)oc3nc2c1 | -5% | 21µM* | -28% | -1% | -48% | i
O=S(=O)(c1ccc(Cl)cc1)N1CCN(c2ncnc3sccc23)CC1 | ? | 5.8µM* | 6.5µM* | -34% | -25% | i
CCOCCCn1c(SC(C)C(=O)NCC2CCCO2)nc2sc(C)c(C)c2c1=O (stereo not drawn) | 10% | -13% | -18% | -6% | -3% | i
Nc1nc(=O)n(C2OC(CO)C(O)C2O)cc1Cl (stereo not drawn) | · | 5.2µM* | ? | · | · | ·
OCCN(CCO)c1ncnc2c1sc1nc(N3CCOCC3)c3c(c12)CCCC3 | -11% | 18µM* | 16µM* | -3% | -13% | i
CC(C)CC(=O)NC(NC(=S)Nc1cccc2cccnc12)C(Cl)(Cl)Cl (stereo not drawn) | ? | 8.2µM* | 8.2µM* | 0% | -14% | i
COc1ccc(C(=O)Oc2ccc(F)cc2C(=O)/C=C/c2ccc(OC)c(OC)c2)cc1 | 0% | 13µM* | 15µM* | -6% | -12% | i
COc1ccc(CCn2c(C)c(C(C)=O)c3cc(OC(=O)c4ccco4)ccc32)cc1OC | -18% | ? | ? | -16% | 6% | i
CCC1CN(C(=O)N2CCC(C(=O)NCc3ccco3)CC2)c2cc(C)ccc2O1 (stereo not drawn) | 2% | 18µM*! | ? | -7% | -7% | i
Cc1cccc2cc(CN(CC(C)C)S(=O)(=O)c3ccccc3)c(=O)[nH]c12 | 8% | 23µM* | ? | 2% | -13% | i
COc1ccc(C=CC(=O)c2ccc([N+](=O)[O-])cc2)cc1 | 0% | -27% | -7% | -18% | 14% | i
Clc1cnccn1 | · | · | · | · | · | i
CCc1nc2c(OCc3ccc(Cl)cc3Cl)cccn2c1N(C)C(=O)CC(C)C | ? | 6.5µM* | ? | ? | 11µM* | i
CNC(C)C#Cc1ccc2sc3cccc(OC)c3c(=O)c2c1 (stereo not drawn) | ? | 15µM* | ? | -27% | -8% | i
COc1cc2oc(-c3ccc(O)cc3)cc(=O)c2c(O)c1OC | -11% | 18µM* | -88% | 1% | -17% | i
Cc1nc2ccccc2cc1C(=O)NCc1ccccc1 | -3% | 13µM* | ? | -2% | 0% | i
O=[N+]([O-])c1ccccc1S(=O)(=O)NCc1ccccn1 | -1% | 12% | -12% | · | -14% | ·
Cc1ccc(NC(=O)CCCn2c3ccccc3c(=O)c3cc(C)ccc32)c(Br)c1 | -31% | 15µM* | ? | · | -27% | ·
COC(=O)c1ccc2nc(-c3ccccc3)c(Cc3ccsc3)n2c1 | -10% | ? | 21µM* | -12% | -12% | ?
N#Cc1ccc(OCC(=O)Nc2nc(-c3ccncc3)cs2)cc1 | -1% | 14% | -22% | 4% | -4% | i
O=C(c1ccc(F)cc1)c1cn(Cc2ccccc2)c2cc3c(cc2c1=O)OCO3 | 3% | ? | ? | 3% | -7% | i
O=C(NCCc1ccccc1)c1ccc(Cn2c(SCc3ccc(F)cc3)nc3cccnc32)cc1 | 1% | -29% | ? | · | -9% | ·
COc1ccccc1/C=C/c1nc2ccccc2s1 | -8% | ? | ? | · | -4% | ·
SMILES | TGFb SMAD3 inh | DT40 TDP1 no CPT | TDP1 cell CPT | ATXN2 expr inh | HepG2 viability | S2 tox
NCC/C=C1/c2ccccc2CSc2ccccc21 | ? | 35µM* | 25µM* | -30% | 16µM* | i
NC(=O)C1CCN(C(=O)c2ccc(NC(=O)c3nsc4ccccc34)cc2)CC1 | 2% | ? | ? | -18% | -24% | i
NC(=O)c1[nH]cnc1N | -1% | 8% | 0% | 6% | 13% | i
COc1ccccc1NC(=O)COc1ccc(C(=O)NC2CCCc3ccccc32)cc1OC (stereo not drawn) | 0% | 7.3µM* | ? | -2% | 0% | i
O=C1c2cccc3cccc(c23)C(=O)N1CC1CCN(S(=O)(=O)c2ccc(F)cc2)CC1 | ? | 12µM* | ? | 0% | -30% | i
CC[C@@H](C)[C@@H](CO)NC(=O)[C@H]1O[C@@H](n2cnc3c(N)ncnc32)[C@H](O)[C@@H]1O | 0% | 6% | 9% | 8% | 2% | i
Cc1nc2cc(F)ccc2n1C1CCN(C(=O)c2c(F)cccc2F)CC1 | -29% | 21µM* | 12µM* | · | 5% | ?
CCOc1cc(C(=O)NCCc2csc3nc(-c4ccccc4F)nn23)cc(OCC)c1OCC | 3% | ? | 23µM* | -9% | -5% | i
O=C(NC(Cc1ccccc1)C(=O)NC(Cc1ccccc1)C(=O)O)c1ccccc1 (stereo not drawn) | -5% | 0% | 5% | 23% | 2% | i
CC(Sc1nc2ccccc2[nH]1)C(=O)Nc1ccccc1F (stereo not drawn) | -10% | -10% | -21% | 0%[11.3 µM] | -17% | i
CCc1ccccc1N1C(=O)N(Cc2ccc(C#N)cc2)c2ccccc2S1(=O)=O | -11% | ? | ? | -26% | -7% | i
Cc1cc2nc(-c3ccccc3)c(Cc3cccc(Cl)c3)n2c(C)c1Br | · | 26µM* | ? | -17% | · | ?
On1onc2c3cc(-c4ccccc4)nc3ccc21 | ? | 5.2µM* | 2.9µM* | ? | -19% | ?
Cc1c(NC(=O)COC(=O)Cc2ccc(F)cc2)c(=O)n(-c2ccccc2)n1C | 20% | -12% | 3% | 4% | 10% | i
CCOC(=O)C1CCCN(C(=O)CN2C(=O)c3ccccc3S2(=O)=O)C1 (stereo not drawn) | -8% | 3% | 2% | · | 7% | i
